aSyn 5UTR act = Activators working through SNCA 5'UTR binding (MLPCN). actives 7.1% (n = 300,000). alpha-synuclein 5'UTR reporter, activators screen. activity score, % (tested at 7.5 µM), hits read low; in the data active = activity score below about -60%
Active calls of the source: *. These entries were drawn from the full list.

`Cc1ccc(OCC(=O)NC2CCCC2)c(C)c1` gave aSyn 5UTR act -66.6*.
`N#Cc1c(NC(=O)c2ccncc2)sc2c1CCC2` gave aSyn 5UTR act -66.4*.
Cc1cc(NC(=O)NC(=O)c2ccccc2)no1 was read as aSyn 5UTR act -119.9*.
Screening Cc1nnc(NC(=O)c2c(F)c(F)c(F)c(F)c2F)s1 returned aSyn 5UTR act -73.0*.
For C=CCN(CC=C)S(=O)(=O)c1ccc2nc(NC(=O)C3CCCO3)sc2c1 (configuration not stated) the results were aSyn 5UTR act -88.5*.
Screening O=C(/C=C/N1CCOCC1)c1ccc(-c2ccccc2)cc1 returned aSyn 5UTR act -123.2*.
COCCNC(=O)C(c1cccnc1)N(Cc1ccccc1)C(=O)Cn1nnc2ccccc21 (configuration not stated) was read as aSyn 5UTR act -64.7*.
Screening Cn1cc(Cl)c(C(=O)Nc2nc3ccc([N+](=O)[O-])cc3s2)n1 returned aSyn 5UTR act -68.0*.
O=C(N/N=C/c1ccc(Sc2nc3ccccc3s2)c([N+](=O)[O-])c1)c1ccccn1 was read as aSyn 5UTR act -74.6*.
For COc1ccc2c(c1)C1=NN(/C(C)=C/C(C)=O)C(c3cccc(F)c3)C1CC2 (configuration not stated) the results were aSyn 5UTR act -63.8*.
Screening CCC1CCCCN1C(=O)CSc1nnc(-c2cccs2)o1 (configuration not stated) returned aSyn 5UTR act -73.8*.
For CN(C)c1ccc(C2Nc3ccccc3C(=O)N2CCCN2CCOCC2)cc1 (configuration not stated) the results were aSyn 5UTR act -119.8*.
`CCCSc1nsc(NC(=O)Nc2ccc(F)cc2F)n1` gave aSyn 5UTR act -129.3*.
COc1ccc2c(c1)O[C@H](c1ccc3c(c1)OCO3)[C@@H](O)C2=O was read as aSyn 5UTR act -85.5*.
CCCCOc1ccc(-c2nnc(-c3ccncc3)o2)cc1 was read as aSyn 5UTR act -124.1*.
`CC1(C)Cc2nc3sc4c(=O)n(CC(=O)NCc5ccco5)cnc4c3cc2CO1` gave aSyn 5UTR act -99.9*.
Screening O=C(NC(=O)c1ccc(F)cc1F)Nc1ccc(Cl)cc1 returned aSyn 5UTR act -158.7*.
Screening CN(C)S(=O)(=O)c1cccc(C(=O)Nc2cc(Cl)ccc2O)c1 returned aSyn 5UTR act -86.6*.
Cc1nc2ccc(NC(=O)COc3ccccc3F)cc2s1 was read as aSyn 5UTR act -132.9*.
`CNc1sc(C(=O)c2ccc(F)cc2)c(N)c1-c1nc2ccccc2s1` gave aSyn 5UTR act -136.8*.
CCN(CC)c1ccc(O)c(C=Nc2ccc(C)c(C)c2)c1 was read as aSyn 5UTR act -76.5*.
`COc1cccc(/C(C)=N/N=C(\C)c2cccc(OC)c2)c1` gave aSyn 5UTR act -275.4*.
`Cc1ccc2oc(-c3cccc(NC(=O)Cc4cccs4)c3)nc2c1` gave aSyn 5UTR act -70.5*.
Cc1cccc(NC(=O)c2cc3c(s2)-c2c(C)cccc2OC3)n1 was read as aSyn 5UTR act -143.5*.
For O=C1OC(c2ccc(Br)cc2)=N/C1=C\N1CCCCC1 the results were aSyn 5UTR act -95.2*.
`O=C(Nc1nc2c(F)cc(F)cc2s1)C1CC1` gave aSyn 5UTR act -107.4*.
Fc1ccccc1/C=N/Nc1ncnc2ccccc12 was read as aSyn 5UTR act -241.1*.
`CCSc1nnc(NC(=O)c2ccc(Br)s2)s1` gave aSyn 5UTR act -89.3*.
CCCn1cnc2cc(NCc3cccs3)ccc21 was read as aSyn 5UTR act -161.1*.
For CCOc1ccc2nc(NC(=O)c3ccccn3)sc2c1 the results were aSyn 5UTR act 79.9.
Screening CC(C)c1ccc(/C=N/NC(=O)C2CCCC2)cc1 returned aSyn 5UTR act -171.1*.
For O=C(CNC(=S)NC(=O)c1ccco1)c1ccccc1 the results were aSyn 5UTR act -79.7*.
For Cc1ccc(F)cc1NC(=O)CCc1c(C)nn(-c2ccc(N3CCCCC3)nn2)c1C the results were aSyn 5UTR act -81.9*.
Screening Cc1cccc(C(=O)Nc2ccc3c(c2)ncn3C)c1 returned aSyn 5UTR act -111.6*.
COC(=O)c1c(-c2cccs2)csc1NC(=O)c1cccnc1 was read as aSyn 5UTR act -86.6*.
c1ccc(SCc2nc(-c3ccccn3)no2)cc1 was read as aSyn 5UTR act -145.9*.
O=C(/C=C/c1ccc(O)c(O)c1)NC(=O)c1ccccc1O was read as aSyn 5UTR act -145.4*.
Screening Cn1c(=O)c(C(=O)c2ccc(S(C)(=O)=O)c(Cl)c2Cl)c(O)c2ccccc21 returned aSyn 5UTR act -84.5*.
For CCOc1ccc2nc(NC(=O)C3(C)CC3(Br)Br)sc2c1 (configuration not stated) the results were aSyn 5UTR act -128.0*.
For CC(Oc1ccc(Br)cc1Cl)C(=O)Nc1ccncc1 (configuration not stated) the results were aSyn 5UTR act -83.9*.
For CCOCCCNC(=O)/C(C#N)=C/c1cc(Br)c(O)c(Br)c1 the results were aSyn 5UTR act -68.6*.
`CC(C)CC[n+]1ccccc1/C=C/c1ccc(N(C)C)cc1` gave aSyn 5UTR act 79.1.
For COc1cccc(C(=O)NC(=S)Nc2ccc(N(C)C)cc2)c1 the results were aSyn 5UTR act -185.4*.
`Cc1ccc(NC(=O)Nc2ccc3c(c2)nnn3C)cc1C` gave aSyn 5UTR act -66.5*.
Screening CN(C)CCCNc1c2ccccc2nc2ccccc12 returned aSyn 5UTR act 70.8.
OCCN(Cc1ccccc1)CC(O)COc1ccc(-c2ccccc2)cc1 (configuration not stated) was read as aSyn 5UTR act -96.5*.

Source: PubChem (Broad Institute)
